Data on 40 molecules can be found in PubChem BioAssay (NCI).

This is part of a sample that, as a whole, favours compounds with a hit. Of some 83,000 tested, about 20% had one in any assay.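 Single-concentration screen, 48 h exposure, 96-well plates. Endpoint: percent growth. Below 10 = active.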 Unmarked numbers belong to inactive results. Active and inactive are the calls of the source.

In the experiment the test system is HL-60(TB) leukemia. Briefly: NCI-60 one-dose screen, 48 h (100 = growth as untreated, 0 = no growth, -100 = all killed). As to conditions: 10 µM unless noted.
Turning to `COc1ccc(-c2nn(-c3cccc(Cl)c3)cc2-c2cc(-c3ccc(Br)cc3)nc(N)n2)cc1`, the growth is 88.4%.

As for `COc1cc2cc(NCc3ccncc3)nc(C)c2cc1OC`, the growth is 103%.

For `N#C/C(=C\c1ccc(Br)cc1)n1nnc2ccccc21`, the growth is 2.58% (active).

Turning to `Clc1ccc2c(c1)N(c1ncnc3ccc(-c4cnc5[nH]ccc5c4)cc13)CC2`, the growth was 16.3%.

Take `Oc1ccccc1/C=N/Nc1ccc2ccccc2n1`: the growth is -8.13% (active).

`Clc1ccc(C2=Nn3c(nnc3-c3cc(Cl)cc(Cl)c3Cl)SC2)cc1`: the growth was -15% (active).

As for `NS(=O)(=O)c1ccc(C(=O)N=Nc2c(O)[nH]c3ccc(Cl)cc23)cc1`, the growth was 102%.

Consider `CC(CN(C)C)Oc1ccccc1NC1=C(Cl)C(=O)C(Nc2ccccc2OC(C)CN(C)C)=C(Cl)C1=O` (stereo not given), for which the growth was -41.8% (active).

For `COc1ccc(/C(=C\c2cc(OC)c(OC)c(OC)c2)C(=O)Nc2nc3ccc(Cl)cc3s2)cc1`, the growth is 81.4%.

Take `CCN(C(=O)N1CCN(c2cc3c(cc2F)c(=O)c(C(=O)O)cn3C2CC2)CC1)c1nc(-c2ccc(C)cc2)cs1`: the growth is 7.49% (active).

As to `Nc1nc(-c2cc3c(cc2Cl)NC(=O)/C3=C/c2ccc(Cl)cc2)cs1`, the growth was -11.7% (active).

Turning to `COc1ccc(C(O)c2cc3c(N)c(C(=O)Nc4cccc(Cl)c4C)sc3nc2C)cc1` (stereo not given), the growth was -51% (active).

Consider `C#CCOC(=O)C(N)CS` (stereo not given), for which the growth is 120%.

On to `Fc1ccc(-c2nn3c(-c4cc(C(F)(F)F)cc(C(F)(F)F)c4)nnc3s2)cc1`, for which the growth is 92.2%.

With `O=C(CCCSc1nc(-c2ccc(Cl)cc2)cc(-c2ccc(Cl)cc2)n1)NO`, the growth is -25.4% (active).

For the molecule `Cc1nn(C)c2ncnc(N/N=C/c3cccc(O)c3O)c12`, the growth is -1.19% (active).

For `Cc1ccc2nc(NC(=O)CSc3nc(-c4ccccc4)c(C#N)c(=O)n3Cc3ccccc3)sc2c1`, the growth is 100%.

In the case of `Cc1nn(-c2ccccc2)c(N2CCCCC2)c1/C=N/NC(=O)Cn1c(=O)sc2ccccc21`, the growth is 69.9%.

`COc1cc(-c2nc(SCCC(C)C)nc(Nc3ccc(F)cc3)c2C#N)cc(OC)c1OC`: the growth was 84.9%.

Turning to `CC(=O)N1N=C(c2cccc(Nc3ccncc3)c2)CC1c1ccc2c(c1)OCO2` (stereo not given), the growth is 90.3%.

Regarding `C=CCC(OC(C)=O)c1ccc(C(C)C)cc1` (stereo not given), the growth was 83.1%.

As for `Cc1ccc(/C=C/C(=O)C(=O)/C=C/c2ccc(C)cc2)cc1`, the growth is 93.3%.

As for `COc1ccc(/C=C(\C(=O)NCc2cccnc2)S(=O)(=O)c2ccccc2)cc1OC`, the growth was 33%.

For `CN1C(=O)C2(SCC(C(=O)NCC(=O)OC(C)(C)C)N2C(=O)C2CCCCC2)c2ccccc21` (stereo not given), the growth was 93.7%.

Take `O=C(O)c1cn(C2CC2)c2cc(N3CCN(C(=O)Nc4nc(-c5ccc(Br)cc5)cs4)CC3)c(F)cc2c1=O`: the growth was -2.62% (active).

For the molecule `CNC(=O)c1c(NC(=O)c2ccc(C(C)C)cc2)sc2c1CCC(=O)C2`, the growth is -13.9% (active).

For the molecule `CC(=O)O[C@H]1CC[C@@]2(C)C(=CC[C@@H]3[C@@H]2CC[C@]2(C)C(Cl)=C(c4nc5ccc(Cl)cn5c4NC(C)(C)C)C[C@@H]32)C1`, the growth was 91.9%.

As to `COc1ccc(/C=N\Nc2nc(SCCC(C)C)nc(-c3ccc(OC)cc3)c2C#N)cc1`, the growth was 34%.

On to `CS(=O)(=O)c1ccc(/C(=N/NC(N)=S)c2ccc(F)cc2)cc1`, for which the growth was 99.1%.

As for `O=c1[nH]c2ccccc2cc1-c1nnc(Cc2ccccc2)o1`, the growth was 27.1%.

As for `CCCCCCCCN(CCCCCCCC)CCCCCCCCCN1CCCc2cc(OC)ccc21`, the growth is 89.6%.

For the molecule `Fc1ccc(-c2nc(-c3ccc(-c4nc5ccc(F)cc5[nH]4)cc3)no2)cc1`, the growth is 96.3%.

In the case of `c1ccc(-c2cn3nc(-c4c[nH]c5ccccc45)sc3n2)cc1`, the growth was 95.1%.

In the case of `COc1cc(OC)cc(C(=O)Nc2cc(-c3cccnc3)nc(NCCCN3CCOCC3)n2)c1`, the growth was 86.5%.

Consider `COc1cc(/C=C2\C(=O)Nc3ccc(N(C)C)cc32)cc(OC)c1OC`, for which the growth was 27.5%.

Regarding `COc1ccc(-c2nc(-c3nc4ccc(OC)cc4[nH]3)cc3c2[nH]c2ccccc23)cc1`, the growth is 34.7%.

Consider `CCOC(=O)c1c(C)cc(=O)oc1C`, for which the growth is 105%.

On to `O=C1C=CC(=O)C2=C1CCCC2`, for which the growth was 28.7%.

Turning to `CCNC(=O)N1CCc2c(Cl)c3c(c(OC)c2[C@@H]1[C@H]1OCc2c1ccc(OC)c2OC)OCCO3`, the growth is -2.42% (active).

Regarding `COc1cc(/C=C2\CCCC3=C2NC(C)=NC3c2cc(OC)c(OC)c(OC)c2)cc(OC)c1OC` (stereo not given), the growth is -4.1% (active).
